In PubChem BioAssay one finds activation and outcome data, which are given here for twelve molecules.

The test system of test [1] is TRPC4 beta (transient receptor potential cation channel C4), mouse. The experiment in a line: TRPC4 cation channel opening, retest – cell-based, Fluo4 calcium, HEK293 TRPC4beta/mu-opioid, duplicates, 10 µM, confirmation (AID 2426).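 For activation: percent rise of integrated ratio over buffer wells lacking compound which define 0%.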 The following applies: Fluo4 calcium fluorescence, at 10 µM; stronger effect = higher value.
The subject of test [2] is transient receptor potential cation channel C4 beta (TRPC4), mouse. In words: TRPC4 cation channel opening, second retest – cell-based, second round, Fluo4, HEK293 TRPC4beta/mu-opioid, 1 µM, confirmation (AID 2461;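 active = primary screen active and over 50% activation in each of two duplicate runs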;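 for activation: 0% = wells without test compound as baseline of integrated fluorescence ratio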). The following applies: Fluo4 calcium fluorescence, at 1 µM; stronger effect = higher value.
The subject of test [3] is TRPC4 (transient receptor potential cation channel C4 beta), mouse. The experiment in a line: potentiation of DAMGO EC20 TRPC4 response – cell-based, second round, Fluo-4, HEK293 TRPC4beta/mu-opioid, 1 µM, confirmation (AID 2554;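 active = primary screen hit whose fluorescence ratio, in both repeats, exceeds the weak agonist control mean by 3 SD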). Conditions: DAMGO EC20, Fluo-4 calcium flux, at 1 µM; stronger effect = higher value. A general note: Calcium assays in cells follow changes in intracellular calcium, usually with a dye or a luminescent sensor.

Test [4] concerns TRPC4 beta (transient receptor potential cation channel C4), mouse. The experiment in a line: potentiation of DAMGO EC20 TRPC4 response – cell-based, Fluo-4, HEK293 TRPC4beta/mu-opioid, confirmation (AID 2555;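 active = primary screen hit whose calcium fluorescence ratio, in both repeats, exceeds the weak agonist control mean by 3 SD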). The following applies: DAMGO EC20, Fluo-4 calcium flux, at 10 µM; stronger effect = higher value.
Test [5] deals with Short transient receptor potential channel 4 (Mus musculus) (UniProt Q9QUQ5). In words: blockers of DAMGO-evoked TRPC4 calcium flux – cell-based, Fluo4, HEK293 TRPC4beta/mu-opioid, confirmation (AID 2636;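 active = calcium signal cut by more than 3 SD below the full-agonist control yet still positive, in both repeats and the earlier primary screen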). The following applies: at 10 µM; stronger effect = higher value.
Test [6] has the same target. In words: blockers of DAMGO-evoked TRPC4 calcium flux – cell-based, second round, Fluo4, HEK293 TRPC4beta/mu-opioid, 1 µM, confirmation (AID 2637;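 active = calcium signal ratio cut to more than 3 SD under the fully stimulated control mean yet still positive, in both repeats and the primary screen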). The following applies: at 1 µM; stronger effect = higher value.
The target is the same in test [7]. The experiment in a line: potentiation of DAMGO-evoked TRPC4 calcium signal – cell-based, HEK293 TRPC4/mu-opioid, Fluo-4 calcium, EC20 DAMGO, dose response (AID 434941;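 active = earlier screen potentiator hit that boosts the TRPC4 ion channel at some dose, with a dose response; inactive = no potentiation, no dose response, or not a prior hit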;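 note: calcium entry triggered by an EC20 dose of DAMGO at the co-expressed mu-opioid receptor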).
The target is the same in test [8]. The experiment in a line: block of DAMGO-driven TRPC4 calcium entry – cell-based, HEK293 TRPC4/mu-opioid, Fluo-4 calcium, dose response (AID 434942;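 active = primary screen inhibitor hit that blocks the TRPC4 channel at some tested dose, yielding a dose curve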).
For test [9], the target named is Short transient receptor potential channel 6 (Mus musculus) (UniProt Q61143). In words: TRPC6 blockade by TRPC4 inhibitor hits – cell-based, HEK293, membrane potential dye, duplicate, selectivity assay for TRPC4 inhibitor project, confirmation (AID 434948;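 active = active in primary screen and both duplicates, each dropping signal beyond three positive-control SD with fluorescence still positive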). The following applies: HEK293 TRPC6, membrane potential dye fluorescence, at 10 µM, stimulated with maximal-effect acetylcholine; stronger effect = higher value.

For test [10] the target is unchanged. In words: TRPC6 opening by TRPC4 activator hits – cell-based, HEK293, membrane potential dye, duplicate, selectivity assay for TRPC4 activator project, confirmation (AID 434950;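 active = membrane potential signal rise above negative control mean plus 3 SD in both duplicates, also active in the earlier TRPC4 screen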;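 for activation: 0% = buffer only wells and 100% = acetylcholine maximal-effect wells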). The following applies: HEK293 TRPC6, membrane potential fluorescence, at 10 µM; activation: stronger effect = higher value; outcome: activation.
Test [11] shares this target. In words: positive modulators of mouse TRPC6 channel – HEK293 cells, membrane potential dye, duplicate, selectivity assay for TRPC4 potentiator project, confirmation (AID 434952;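 active = compound raising the membrane signal above positive-control mean plus 3 SD in both repeats, and a primary screen hit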). The following applies: HEK293 TRPC6, membrane potential dye fluorescence, at 10 µM, maximal acetylcholine added after compound; stronger effect = higher value.
The target of test [12] is Short transient receptor potential channel 4 (Mus musculus) (UniProt Q9QUQ5). In words: calcium flux activators in TRPC4/5HT1a cells, counter-screen for TRPC4 activator project, cell-based, second counter screen, HEK293 TRPC4/5HT1a, Fluo-4 (AID 434977;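 active = calcium signal rise above buffer-control mean plus 5 SD in both duplicates, and also a hit in the primary screen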;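 for activation: plate controls were assay buffer for no effect and maximal serotonin response for full effect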). The following applies: Fluo-4 calcium flux, at 10 µM; stronger effect = higher value.
Test [13] can be described thus: serotonin-gated TRPC4 signal block – cell-based, second counter screen, HEK293 TRPC4/5HT1a, Fluo-4, counter-screen for TRPC4 inhibitor project, confirmation (AID 434978;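 active = primary screen active whose calcium signal fell more than 3 SD beyond the full-serotonin control mean in both duplicate plates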;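 note: serotonin given first at submaximal then at maximal dose after compound preincubation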). The following applies: Fluo-4 calcium flux, at 10 µM, serotonin added to trigger calcium flux; stronger effect = higher value.
The subject of test [14] is TRPC4 (mouse), co-expressed with 5HT1a in HEK293. The experiment in a line: enhancement of serotonin-evoked TRPC4 response – cell-based, second counter screen, HEK293 TRPC4/5HT1a, Fluo-4, counter-screen for TRPC4 potentiator project, confirmation (AID 434979;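 active = signal rise over 3 SD above mean of control wells given weak agonist, in both repeats and first screen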). The following applies: Fluo-4 calcium flux, at 10 µM, serotonin added at its EC20 dose; stronger effect = higher value.
Test [15] is described as follows: nonspecific calcium rise without TRPC4 – cell-based, HEK293 mu-opioid receptor line, counter-screen for TRPC4 activator project, confirmation (AID 449723;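 active = hit in primary screen, with calcium signal over 5 SD above buffer well mean in both duplicates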;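 note: counter screen cells carry the mu-opioid receptor alone and lack TRPC4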). The following applies: HEK293 mu-opioid cells, Fluo-4 calcium fluorescence, at 10 µM; stronger effect = higher value. (A counterscreen serves to expose hits that act by an unwanted route or on another target.)
Test [16] can be described thus: nonspecific potentiation of DAMGO calcium response – cell-based, HEK293 mu-opioid receptor line, counter-screen for TRPC4 allosteric potentiator project, confirmation (AID 449724;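 active = calcium signal rise more than 3 SD above the low-dose agonist control mean, in both duplicate plates and the primary screen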;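 note: HEK293 cells carrying mu-opioid receptor only with no TRPC4 channel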). The following applies: HEK293 mu-opioid receptor cells, Fluo-4 calcium flux, at 10 µM, compound added before EC20 DAMGO stimulus; stronger effect = higher value.

For part of these data: Results with a measured potency or affinity are listed apart. The source made the active and inactive calls.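 Rule for the calls, unless noted: active = fluorescence ratio normalized to control raised more than 50% in primary screen plus both repeat runs; inactive = the rest.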

Sequence of Short transient receptor potential channel 4 (Mus musculus) (Q9QUQ5 whole entry, looked up): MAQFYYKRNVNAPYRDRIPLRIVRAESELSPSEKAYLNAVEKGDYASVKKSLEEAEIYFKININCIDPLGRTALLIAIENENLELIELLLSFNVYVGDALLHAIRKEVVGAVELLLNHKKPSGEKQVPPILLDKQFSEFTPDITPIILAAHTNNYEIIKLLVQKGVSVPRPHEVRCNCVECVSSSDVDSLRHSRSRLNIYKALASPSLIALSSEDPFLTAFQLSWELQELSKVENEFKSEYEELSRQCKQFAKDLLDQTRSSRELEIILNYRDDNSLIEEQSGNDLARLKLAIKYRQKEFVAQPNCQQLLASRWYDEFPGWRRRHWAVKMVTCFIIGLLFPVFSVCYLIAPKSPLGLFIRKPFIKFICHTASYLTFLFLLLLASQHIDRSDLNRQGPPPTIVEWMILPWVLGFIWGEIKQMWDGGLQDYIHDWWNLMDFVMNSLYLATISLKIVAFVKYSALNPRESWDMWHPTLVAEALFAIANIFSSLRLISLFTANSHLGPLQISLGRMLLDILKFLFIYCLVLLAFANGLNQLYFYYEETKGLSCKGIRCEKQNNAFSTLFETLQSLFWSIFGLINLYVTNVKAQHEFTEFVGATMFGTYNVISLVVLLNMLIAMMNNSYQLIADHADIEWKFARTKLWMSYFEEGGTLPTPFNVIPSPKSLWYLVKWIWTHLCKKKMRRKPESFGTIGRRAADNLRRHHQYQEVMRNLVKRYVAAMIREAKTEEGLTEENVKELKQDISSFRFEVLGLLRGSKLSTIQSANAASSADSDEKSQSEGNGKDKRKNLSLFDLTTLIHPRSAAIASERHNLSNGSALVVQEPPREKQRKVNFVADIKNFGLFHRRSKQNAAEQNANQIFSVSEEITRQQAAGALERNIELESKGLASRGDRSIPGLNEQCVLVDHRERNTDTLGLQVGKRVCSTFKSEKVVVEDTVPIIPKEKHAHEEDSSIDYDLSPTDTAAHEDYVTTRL
Sequence of Short transient receptor potential channel 6 (Mus musculus) (Q61143 whole entry, looked up): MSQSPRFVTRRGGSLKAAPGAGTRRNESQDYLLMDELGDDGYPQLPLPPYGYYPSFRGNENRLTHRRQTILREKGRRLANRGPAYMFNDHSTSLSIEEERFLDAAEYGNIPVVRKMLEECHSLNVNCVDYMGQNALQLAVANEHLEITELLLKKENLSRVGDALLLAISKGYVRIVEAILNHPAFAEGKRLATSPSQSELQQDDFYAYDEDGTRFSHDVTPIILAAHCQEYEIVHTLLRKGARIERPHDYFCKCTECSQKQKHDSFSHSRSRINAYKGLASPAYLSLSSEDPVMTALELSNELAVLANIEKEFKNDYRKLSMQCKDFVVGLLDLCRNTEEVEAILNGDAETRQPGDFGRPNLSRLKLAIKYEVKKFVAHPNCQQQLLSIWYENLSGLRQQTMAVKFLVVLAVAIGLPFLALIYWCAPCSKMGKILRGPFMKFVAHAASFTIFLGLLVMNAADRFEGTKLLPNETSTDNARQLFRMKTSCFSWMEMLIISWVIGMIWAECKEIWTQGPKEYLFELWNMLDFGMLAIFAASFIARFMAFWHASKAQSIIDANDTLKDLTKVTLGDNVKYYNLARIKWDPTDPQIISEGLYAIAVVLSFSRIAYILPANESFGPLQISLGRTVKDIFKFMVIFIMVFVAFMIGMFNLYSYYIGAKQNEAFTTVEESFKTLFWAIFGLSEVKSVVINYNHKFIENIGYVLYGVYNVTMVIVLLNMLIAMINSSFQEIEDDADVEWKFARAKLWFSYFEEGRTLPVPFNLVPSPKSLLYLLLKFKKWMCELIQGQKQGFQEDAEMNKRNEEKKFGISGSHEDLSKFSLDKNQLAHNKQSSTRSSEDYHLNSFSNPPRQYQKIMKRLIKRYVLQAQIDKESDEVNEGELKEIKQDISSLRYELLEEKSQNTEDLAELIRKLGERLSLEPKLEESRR

Consider `COc1c(C)cc(C(=O)C2CCCN(Cc3cccc4nccnc34)C2)cc1C` (configuration not stated), for which the activation is 108% (active) in [1], 24% (active) in test [10] and 37.7% (active) in test [12]. Further, the outcome in test [2], in [3], in test [4], in test [5], in test [6] and in test [7] was inactive. In addition, the outcome in [8], in test [9], in test [11], in test [13], in test [14] and in [15] was inactive. The outcome in test [16] was inactive.
Consider `CCCCN(CC)CCNC(=O)c1cc2c(-c3ccc(Cl)cc3)nn(C)c2s1`, for which the outcome in [1], in [2], in test [3], in [4], in test [5] and in [6] was inactive. For the same molecule, the outcome in test [7], in test [8], in test [9], in test [10], in [11] and in test [13] was inactive. Also, the result in test [14], in test [15] and in test [16] was inactive. The activation in test [12] was 20.5% (active).
Take `COc1ccc(CN2CCC(n3nccc3NC(=O)CCc3ccccc3)CC2)c(C)c1C`: the activation in test [1] was 68% (active); in test [10], 72% (active). For the same molecule, the outcome in [2], in test [3], in test [4], in test [5], in test [6] and in [7] was inactive. In addition, the result in test [8], in test [9], in [11], in test [12], in test [13] and in test [14] was inactive. Moreover, the result in test [15] and in test [16] was inactive.
For the molecule `Cc1ccc(NC(=S)NC2CC3CCC(C2)N3Cc2ccco2)c(C)c1` (configuration not stated), the activation in [1] is 116% (active); in test [12], 25.9% (active). In addition, the result in [2], in test [3], in [4], in test [5], in test [6] and in test [7] was inactive. The result in test [8], in test [9], in test [10], in test [11], in test [13] and in [14] was inactive. Also, the result in [15] and in [16] was inactive.
Consider `CCN1CCN(c2ccc(S(=O)(=O)N3CCCCC3)cc2NC(=O)CC(C)c2ccccc2)CC1` (configuration not stated), for which, in [1], the activation is 140% (active). Besides, the result in test [2], in [3], in test [4], in test [5], in [6] and in test [7] was inactive. For the same molecule, the outcome in test [8], in [9], in [10], in [11], in [12] and in [13] was inactive. Also, the outcome in test [14], in test [15] and in test [16] was inactive.
For the molecule `CC[C@@H](C)[C@H](CNC)NC[C@@H](Cc1cccc2ccccc12)NCCc1cccc(C(F)(F)F)c1`, the activation in test [1] is 127% (active); in test [10], 29% (active); in test [12], 111% (active); in test [15], 25.7% (active). For the same molecule, the outcome in test [2], in test [3], in [4], in test [5], in [6] and in [7] was inactive. In addition, the outcome in test [8], in test [9], in [11], in [13], in test [14] and in test [16] was inactive.
`Cc1cc(C)cc(NC(=S)N2CCN(c3ncc(C(F)(F)F)cc3Cl)CC2)c1`: the activation in [1] was 105% (active); in test [10], 25% (active); in test [12], 49.6% (active). Also, the outcome in test [2], in test [3], in test [4], in test [5], in test [6] and in [7] was inactive. The outcome in test [8], in test [9], in test [11], in [13], in test [14] and in [15] was inactive. Moreover, in [16], the outcome was inactive.
As to `CCCN(CCC)CCCNC(=O)c1cc2c(-c3ccc(OC)c(OC)c3)nn(C)c2s1`, the activation in test [1] was 97% (active); in test [2], 78% (active); in test [12], 38.6% (active). Also, the outcome in test [3], in test [4], in [5], in test [6], in test [7] and in [8] was inactive. Moreover, the molecule was classed as inactive in test [9], in test [10], in test [11], in test [13], in test [14] and in [15]. For the same molecule, the outcome in test [16] was inactive.
As for `CN(C)C(CNC(=S)Nc1ccc(Cl)cc1)c1cccnc1` (configuration not stated), the outcome in test [1], in test [3], in test [4], in test [5], in [6] and in test [7] was inactive. Also, the outcome in [8], in [9], in test [10], in test [11], in [12] and in [13] was inactive. Also, the outcome in test [14], in [15] and in [16] was inactive. Moreover, the activation in [2] is 118% (active).
For `CCCN(CCC)CCCNC(=O)c1ccc2c(Cl)c3c(nc2c1)CCC3`, the activation was 90% (active) in test [1], 89% (active) in test [2], 27% (active) in test [10] and 105% (active) in test [12]. Moreover, the outcome in test [3], in test [4], in [5], in test [6], in [7] and in test [8] was inactive. Also, the outcome in test [9], in test [11], in test [13], in test [14], in [15] and in test [16] was inactive.
As for `O=C(CN1CCN(c2ncc(C(F)(F)F)cc2Cl)CC1)N1CCN(c2ncc(C(F)(F)F)cc2Cl)CC1`, the activation in test [1] is 128% (active); in test [12], 42% (active). The outcome in test [2], in [3], in test [4], in test [5], in [6] and in test [7] was inactive. The result in [8], in [9], in [10], in test [11], in [13] and in test [14] was inactive. Moreover, the outcome in test [15] and in [16] was inactive.
On to `COc1cccc(CN2CCNC(=O)C2CC(=O)N(C)CCc2ccccn2)c1` (configuration not stated), for which the activation was 186% (active) in test [1], 92% (active) in [2] and 39% (active) in [12]. The outcome in test [3], in test [4], in test [5], in test [6], in test [7] and in test [8] was inactive. Besides, the call in test [9], in test [10], in test [11], in [13], in [14] and in test [15] was inactive. The outcome in [16] was inactive.
